This is one part of a sample in which hits are shown more often than they occur.
KDM5B inhibitor: Primary screen for KDM5B Histone Demethylases FDH-coupled qHTS; AID 1347165, 2019; Potency, µM (highest dose often 57.7 µM), usual class: inhibitors; KDM5B demethylase, FDH-coupled NADH fluorescence (FDH is formaldehyde dehydrogenase); Lysine-specific demethylase 5B (Homo sapiens), Q9UGL1; hit rate 2.6% among 220,000; active = well fitted inhibition curve with a large enough effect; also: 0% is about no effect; nearly all actives have a fitted effect of over 70% in size
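Measured: NADH fluorescence change, 30 min, RT. System: KDM5BΔAP 200 nM final, H3K4me3 peptide, α-KG, Fe(II), ascorbate, NAD⁺ plus FDH, pH 7.5 HEPES. Compounds: titrated, 10 min pre-incubation with enzyme.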
The depositor's hits bear a star; i = inactive. Potency is read from the fitted curve at half-maximal effect.

SMILES	KDM5B inhibitor
CCCCC(=O)Nc1cc(C(=O)OCc2cc(=O)n3oc(C)cc3n2)ccc1OC	i
NC(=O)c1ccc(CNC2(c3ccc(F)cc3)CCCC2)cc1	i
CC(=O)c1ccc(N2CCN(C(=O)CCc3ncc(-c4ccc(C)c(C)c4)o3)CC2)c(F)c1	i
O=C(CSc1nc2ccccc2o1)Nc1ccc2ccccc2c1	i
Cc1nc(NC2CC2)sc1C(=O)NCCc1ccccc1	i
COCC(=O)NC1CCN(c2ccccc2S(=O)(=O)C(F)(F)F)CC1	i
O=C(Cc1ccccn1)N1CCCC(c2nn(-c3cccc(Cl)c3)c(=O)[nH]2)C1 (stereo not given)	i
CC(=O)Nc1ccc(C(=O)C(C)OC(=O)C23CC4CC(CC(C4)C2)C3)cc1 (stereo not given)	i
CCOc1ccc(C(=O)N2CCC(c3nnc(-c4ccccc4OC)o3)CC2)cc1	i
O=C1Nc2ccccc2O[C@H]2C[C@@H]1N(C(=O)Cc1ccccc1)C2	i
Cc1c(Cl)cccc1NC(=O)c1cc2n(n1)CC(c1ccc(Cl)cc1)OC2 (stereo not given)	25µM*
O=C(Nc1cccc(F)c1)c1nn(Cc2ccccc2)c(=O)c2ccccc12	i
Cc1cc(C)c(NC(=O)CCl)c(C)c1	i
O=C(Nc1ccc2oc(-c3ccc(-c4ccccc4)cc3)nc2c1)c1ccco1	i
COc1cccc(-c2cc3c(=O)n(CCNC(=O)Cc4c[nH]c5ccccc45)ccn3n2)c1	i
CN(C)C[C@@H]1CN(S(C)(=O)=O)C[C@H]1NC(=O)c1cc2ccccc2[nH]1	32µM*
CC(C)NC(=O)c1ccc(Cl)c(Cl)c1	i
CC(=O)Nc1ccc(NC(=O)C(C)Sc2nc3ccc(Cl)cc3c(=O)n2CC(C)C)cc1 (stereo not given)	i
Cc1ccc(C)c(-n2nnc(-c3nc(-c4ccccc4F)no3)c2C)c1	i
COc1cccc(Nc2nc(-c3ccccc3)no2)c1	i
COc1cccc(/C=C/C(=O)c2ccc(C(=O)O)s2)c1OC	i
CN(c1cc(=O)c2ccnc(-c3ccc([S+](C)(=O)[O-])cc3)c2o1)C1CCOCC1	35µM*
CC1CC(=O)Nc2cc(S(=O)(=O)NCc3cccs3)ccc2S1 (stereo not given)	i
c1coc(-c2nnc([C@H]3CCN(Cc4cccs4)C3)o2)c1	i
O=C(NCc1cccs1)c1cc2ccccc2oc1=O	i
SMILES	KDM5B inhibitor
COc1ccc(-c2nonc2NC(=O)COc2c(C)cccc2C)cc1	i
CCCCCCCCCCS(=O)CCC(=O)O (stereo not given)	i
O=C(CN1CCCn2nc(CO)cc2C1)NCCc1ccccc1	i
N#Cc1ccc(N2CCC(C(=O)Nc3cccc(S(=O)(=O)N4CCCC4)c3)CC2)nc1	i
COCCn1cc2c3c(cccc31)CN(C(=O)c1cccc(C(F)(F)F)c1)CC2	28µM*
Cc1ccc(NC(=O)C2CC(=O)N(c3n[nH]c4cccc(F)c34)C2)cc1C (stereo not given)	18µM*
O=C(CCn1nc(-c2ccccc2)c2ccccc2c1=O)N1CCOCC1	i
COC(=O)c1ccc(OC(=O)/C=C/c2ccc(Br)o2)cc1	i
Clc1ccccc1CN1CC[C@H](c2nnc(-c3ccccc3)o2)C1	i
O=[S+]1([O-])NCC2(CCCN(CC3CC3)C2)Nc2ccccc21 (stereo not given)	i
O=C(NCc1nnc2ccc(-c3ccc(F)cc3)nn12)c1cccc(C(F)(F)F)c1	28µM*
CS(=O)(=O)N1CCc2ccc(C(=O)NCCN3CCc4ccccc4C3)cc21	28µM*
Cc1cc(C)c2c(N)c(-c3ccc(C#N)cc3)sc2n1	i
Cc1ccc(C2C(C#N)=C(SCC(=O)Nc3cccc(C)c3C)NC3=C2C(=O)CCC3)o1 (stereo not given)	i
CC(C)c1ccc(CC(=O)N2CCCc3ncc(C(=O)NCCc4ccccc4)cc32)cc1	i
O=c1ccc(-c2ccccc2)nn1Cc1ccc(F)cc1	i
CCc1ccc(CN2CCC(CNC(=O)C(C)(C)C)CC2)nc1	i
O=C(C1CC(=O)N(c2n[nH]c3cccc(F)c23)C1)N1CCCC1 (stereo not given)	i
Cc1cccc(-c2noc([C@@H]3Cc4nc[nH]c4CN3C(=O)C3CCCCC3)n2)c1	i
NC(=O)C1CCCN(Cc2ccc(-c3cnc4c(OCc5ccccc5)nccn34)cc2)C1 (stereo not given)	28µM*
COC(=O)c1ccc(CNC(=O)c2ccccc2C(F)(F)F)cc1	i
CC(C)(CNC(=O)c1ccco1)CNC(=O)c1ccco1	i
NNc1ccc(Cc2ccc(NN)cc2)cc1	i
COc1ccc(C(=O)NCc2nnnn2-c2ccc(C)c(C)c2)cc1	i
COc1ccc(-c2cc3c(=O)n(CCNC(=O)c4cccc5[nH]ccc45)ccn3n2)cc1	22µM*

Bioassay records: PubChem BioAssay, National Center for Advancing Translational Sciences (NCATS)
